# Shiga inhibitor – blocks Shiga toxin action in Vero cells; Vero cells, Shiga toxin protein synthesis inhibition reporter; inhibition, % at 38.7 µM; 290,000 compounds, 9.2% hits; AID 2315; in the data active means inhibition mostly above about 28%, no sharp cut-off; inactive means mostly below about 43%; further: 0% is about no effect
# NS1 inh – inhibitors of influenza NS1 protein function. 270,000 compounds, 0.4% hits. Potency, µM (series often up to 46.1 µM), inactives show at the top dose activity, positive = more growth. AID 2326; calls by dose curve; further: potency means the concentration at half of the fitted maximal effect; actives are rising curves; nearly all actives have a fitted effect of over 50% in size
#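 OD600 was taken as the measure of yeast growth restored by compound in an NS1-expressing S. cerevisiae strain. Cells had been washed out of glucose medium and diluted 1:100 into galactose -URA medium, pH 6.0.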
# Cycloheximide cs – counter-screen hit for Shiga toxin inhibitors, cycloheximide. cell reporter, cycloheximide protein synthesis inhibition counterscreen. max response, %. 300,000 compounds, 12% hits. AID 2314; in the data active means max response mostly above about 13%, no sharp cut-off; inactive means mostly below about 14%; further: read at 38.3 µM for the half of the compounds with a filed dose; 0% is about no effect
# Giardia FBPA inh – Giardia lamblia aldolase inhibition | purified Giardia FBPA | Potency, µM (doses to about 59.6 µM), inactives show at the highest dose activity, negative = inhibition, most hits filed as inhibitors | 290,000 compounds, 0.71% hits; further: potency means the concentration at half of the fitted maximal effect; on the % scale 0 is the no-effect control and ±100 the full control effect; nearly all actives have a fitted effect of over 55% in size
#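 40 nM FBPA preincubated 10 min at RT with compound (up to 57.5 uM final), then substrate plus GAPDH/TPI/NAD/arsenate coupling and diaphorase/resazurin added. Fluorescence read after 20 min at RT, 525/598 nm.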
# LmPK inh – blocks Leishmania mexicana pyruvate kinase activity; Q27686; purified LmPK, Kinase-Glo ATP luminescence, 1 h; Potency, µM (top dose mostly 57.5 µM), without a hit: top-dose activity change, negative = inhibition, usual class: inhibitors; 290,000 compounds, 0.37% hits; AID 1721; further: potency means the concentration at half of the fitted maximal effect; on the % scale 0 is the no-effect control and ±100 the full control effect
# Target sequence (Q27686 whole entry, looked up): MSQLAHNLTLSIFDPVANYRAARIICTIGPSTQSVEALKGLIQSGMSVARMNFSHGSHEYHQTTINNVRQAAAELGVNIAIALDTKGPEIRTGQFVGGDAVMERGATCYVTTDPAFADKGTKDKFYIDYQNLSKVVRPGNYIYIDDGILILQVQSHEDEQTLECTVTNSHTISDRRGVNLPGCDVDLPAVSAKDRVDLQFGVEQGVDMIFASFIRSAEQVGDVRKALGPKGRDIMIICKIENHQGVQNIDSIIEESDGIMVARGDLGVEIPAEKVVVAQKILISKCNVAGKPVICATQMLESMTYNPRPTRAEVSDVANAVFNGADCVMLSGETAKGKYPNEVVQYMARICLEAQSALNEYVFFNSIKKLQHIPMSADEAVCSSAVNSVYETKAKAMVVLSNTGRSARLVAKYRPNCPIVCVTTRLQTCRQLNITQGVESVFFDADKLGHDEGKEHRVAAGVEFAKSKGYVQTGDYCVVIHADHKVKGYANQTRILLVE
#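 0.1 nM LmPK, 0.5 mM PEP, 0.1 mM ADP; 50 mM imidazole pH 7.2, 7 mM MgCl2, 50 mM KCl; 1 h RT. Kinase-Glo luminescence readout, normalized to no-enzyme (full inhibition) and uninhibited wells.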
# Numbers without * were called inactive; ? = inconclusive; . = no result shown; [ ] = remark or other dose. Sampled rows, rich in hits. Any-hit rate of the full collection: about 14%. Unless noted, the call rests on the fitted dose curve; in most records, active means well fitted curve in the direction sought with a large enough effect; inconclusive means small, poorly fitted or top-dose-only effect, or another doubt; inactive means no such curve, though single readings can be large; an effect the other way counts as inactive or inconclusive.
SMILES,Shiga inhibitor,NS1 inh,Cycloheximide cs,Giardia FBPA inh,LmPK inh
Cc1oc2c(CN3CCCC(C)C3)c(O)ccc2c(=O)c1-c1ccccc1 (stereo unspecified),-11,-1%,4,-1%,-2%
CC(=O)Nc1ccc(SCc2csc(C)n2)cc1,47*,15%,14,-26%,0%
Cc1ccc(S(=O)(=O)OCC2CN3C(CCC(C)C3c3ccc(Br)cc3)C(=O)O2)cc1 (stereo unspecified),.,.,.,-3%[12.9 µM],.
C=CCOC(=O)COc1ccc2c(C)c(CC)c(=O)oc2c1,-5,-45%,-2,-2%,3%
CCC/C=C(\CCC)C(NC(=O)C(C)(C)C)c1ccc(C(=O)OC)cc1 (stereo unspecified),.,.,.,-3%,.
c1ccc(OCc2nc3ccccc3[nH]2)cc1,75*,-31%,49*,-7%,11µM*
O=C(NC1CCOc2ccccc21)C1CCCC1 (stereo unspecified),-5,9%,-3,3%,-2%
CCCc1nnc(NC(=O)CCC(=O)N2CCN(Cc3ccc(Cl)cc3)CC2)s1,-6,6%,-7,.,-4%
CCCCC(=O)NC(=S)Nc1ccc(NC(=O)C(C)C)c(OC)c1,-16,-2%,7,1%,-1%
Cc1occc1C(=O)NNC(=O)C1CCCCC1,2,20%,5,0%,0%
O=C(O)c1cc(N2C(=O)CCC2=O)ccc1Cl,-3,15%,0,2%,-1%
CC(C)c1ccc(NC(=O)C2=NNC(=O)CC2)cc1,97*,-2%,38*,1%,1%
CCOc1ccc(C(C)C)cc1S(=O)(=O)n1ccnc1C,-12,-38%,-2,5%,2%
CCCCCC1=CCC/C1=N\NC(=O)c1ccc2c(c1)OCO2,27,.,19*,-2%,8%
COc1ccc(CNC(=O)c2cc(C3CC3)on2)cc1,81,-11%,25*,-3%,0%
Cc1ccccc1CNC(=O)c1ccc2nc(N3CCOCC3)sc2c1,14,-13%,2,-2%,6%
CCc1cc2c(-c3ccccc3)cc(=O)oc2cc1OCC(C)=O,.,-55%,-3,5%,-3%
C=CCNc1nc(-c2sc(NC(C)=O)nc2C)cs1,132*,-8%,41*,-29%,2%
COc1cc(C)ccc1OCc1cc(C(=O)NCc2ccncc2)no1,107*,-3%,59*,.,-9%
Cc1nc2ccc(OC(=O)c3ccccc3)cc2s1,19,-31%,13*,2%,-1%
Cc1occc1C(=O)NC1CCCCCC1,51,-11%,17,5%,-7%
COc1ccc(NC(=O)c2ccc(-c3ccccc3C(F)(F)F)o2)cc1,18,-21%,10,-2%,0%
O=c1ccnc(NCCc2ccccc2)[nH]1,48,9%,29*,1%,-11%
O=C(N/N=C/c1ccc(O)cc1)c1cc(C2CC2)[nH]n1,-30,0%,12,.,-5%
c1ccc2c(c1)nnn2CN1CCOCC1,.,0%,.,.,.
SMILES,Shiga inhibitor,NS1 inh,Cycloheximide cs,Giardia FBPA inh,LmPK inh
COc1cc(/C=C(/C#N)c2nc3ccccc3c(=O)[nH]2)ccc1O,14,-1%,-6,-7%,-10%
CCN(CC)C(=O)c1ccc(NC(=O)c2cccc(F)c2)cc1,72,-12%,35*,3%,28µM*
CC1CCCC(C)N1C(=O)COc1ccc(-c2nnco2)cc1 (stereo unspecified),5,0%,-4,17%,-2%
COc1ccc(C/C(=N\OC(C)=O)c2ccc(OC)cc2)cc1,23,-40%,18*,1%,?
CC(C)CCNC(=O)C(=O)Nc1cc2c3c(c1)CCC(=O)N3CCC2,-8,-9%,-1,-7%,0%
Cc1cnc(C(=O)OCC(=O)N2CCc3ccccc3C2)cn1,-16,2%,1,-4%,-1%
COc1ccc(/C=C(/NC(=O)c2ccc(OC)cc2)C(=O)NCCc2c[nH]c3ccccc23)cc1,10,?,-2,-1%,2%
Cc1c(C(=O)N2CCC[C@H]2C(N)=O)oc2c(F)cccc12,20,6%,29*,6%,0%
O=C(Nc1cccc(NC(=O)c2cccnc2)c1)c1cccnc1,-3,9%,-4,-2%,0%
O=C(Nc1ccc(Cl)cc1)Nc1cccc(C(=O)O)c1,110*,1%,52*,10%,-3%
O=[N+]([O-])c1cccc(CSc2ncnc3ccccc23)c1,25,.,10,-4%,-8%
O=C(/C=C/c1ccc(F)cc1)c1cc(Br)ccc1O,77*,0%,15*,-3%,3%
CCOC(=O)N/N=C1/C[C@@H](O)[C@@H](O)[C@@H]2[C@@H]3C(=O)N(C(C)(C)C)C(=O)[C@H]3CC[C@H]12,.,.,.,2%[12.9 µM],.
Cc1n[nH]c(=O)[nH]c1=O,.,.,.,0%[21.7 µM],.
CCCNC(=O)C(=O)Nc1ccc(N(C)C)cc1,68*,0%,31*,-14%,-6%
CC(C)(C)c1ccc(NC(=O)C(=O)C2C(=O)Nc3ccccc32)cc1 (stereo unspecified),49*,.,32*,13%,-3%
CC(=O)c1cccc(NC(=S)NC(=O)c2ccc(C)cc2)c1,88*,0%,40*,-17%,-2%
O=Cc1c[nH]c2ccc(C(=O)c3ccccc3)cc12,.,-10%,32*,-16%,1%
O=C(N[C@H]1CP(=O)(Oc2ccccc2)O[C@H](COCc2ccccc2)[C@H]1O)C(Cl)(Cl)Cl (stereo partly specified),-2,2%,25*,-7%,11%
Cc1ccc(S(=O)(=O)OCCc2ccccc2)cc1,.,.,.,1%,.
CCCN1CCC(NC(=O)Cc2ccc(C)cc2)CC1,-3,2%,-2,3%,-2%
Cc1cc(C)c2c(N)c(C(=O)Nc3nccs3)sc2n1,-2,-68%,11,-16%,-13%
O=C(NC1CCCCC1)Oc1ccccc1,51,-4%,30*,5%,-8%
Nc1ccc(SCc2nc3cccc4c3n2CCC4)cc1,55*,12%,25*,-19%,1%
N/C(=N\OC(=O)CCC1CCCC1)c1cccnc1,19,-6%,15*,-2%,-6%
SMILES,Shiga inhibitor,NS1 inh,Cycloheximide cs,Giardia FBPA inh,LmPK inh
COc1ccc(NC(=O)c2ccc(NCC3CCCO3)c([N+](=O)[O-])c2)cc1 (stereo unspecified),23,6%,17,1%,0%
CN1CCN(c2ccc(NC(=O)N3CCc4ccccc43)cc2)CC1,20,5%,18*,6%,0%
Cn1cccc1C(=O)N1CCC2(CCN(C(=O)Nc3cccc(C#N)c3)CC2)CC1,.,.,.,4%,.
COc1ccc(C(=O)Sc2ccc(C)cc2)cc1OC,77*,-26%,34*,2%,0%
CCCOC(=O)N1CCN(/[N+]([O-])=N/Oc2ccc([N+](=O)[O-])cc2[N+](=O)[O-])CC1,16,.,8,-5%,.
Cn1c(=O)c2[nH]c(CS(=O)(=O)Cc3nc4c([nH]3)c(=O)n(C)c(=O)n4C)nc2n(C)c1=O,.,-3%,.,.,.
Cc1ccc(NC(=O)c2ncn[nH]2)cc1,40,-2%,19*,-9%,-3%
